Results published in ChEMBL document CHEMBL3988442, “University of Dundee, Small-Polar-MMV Screening Library” (2021).
Among all 48,000 compounds or so, about 13,000 (27%) showed an effect of 50% or more. Some of the results follow.

Tested on: Wolbachia pipientis
Test: Anti-Wolbachia Cell-Based Screen
Format: functional
Design: scale not given: in the data most compounds retested in dose-response had high values
Conditions: 5 µM

Row | Structure (SMILES) | Percent Effect [%]
1 | CN(C)c1ccc(NC(=O)N2CCCCC2c2ncc[nH]2)cn1 (configuration not stated) | 3.844
2 | COCCCNC1CCCN(c2ccc(C)nn2)C1 (configuration not stated) | 22.77
3 | Cn1ccnc1CN1CCN(CC(O)c2cccc(F)c2)CC1 (configuration not stated) | 1.006
4 | COc1ccc(CC(=O)N2CCCCC2Cn2cc(C)cn2)cc1F (configuration not stated) | 102.6
5 | CC(C)c1nc(C(=O)N(C)c2ccc(Br)cn2)cs1 | -16
6 | O=C(CCNC(=O)c1ccoc1)Nc1c(F)cccc1F | -2.292
7 | Cc1ccc2c(c1)C(NC(=O)C1CCN(S(C)(=O)=O)CC1)CC(C)(C)O2 (configuration not stated) | 2.376
8 | Cn1cc(CNCC2(O)CCCCC2)c(-c2cccnc2)n1 | 2.797
9 | CN(C)CC(=O)N1CCc2sc(C(=O)N3CCN(C)CC3)cc21 | 110.2
10 | Cc1nc(O)cc(CCNC(=O)CN2CCCCCC2)n1 | -0.8715
11 | CCn1ncnc1C(NC(=O)CC1CCN(C(C)C)CC1)C1CC1 (configuration not stated) | -0.6358
12 | CCn1cc(NC(=O)c2cccc(CN3C[C@@H](C)O[C@@H](C)C3)c2)nn1 | 90.95
13 | CCCN(C(=O)c1ccc(-n2ccnn2)cc1)c1cccnc1 | -3.595
14 | O=C(CCNc1ncccn1)NCCc1ccc(Cl)s1 | 4.707
15 | CC(NC(=O)N1CCSC(C)(C)C1)c1noc(-c2ccccc2)n1 (configuration not stated) | -9.511
16 | COCCN1CC(C(=O)NCc2ccnc(-n3cccn3)c2)CC1=O (configuration not stated) | -1.182
17 | CC(C)(C)OC(=O)NC(C)(C)c1noc(CSc2nncs2)n1 | 7.03
18 | CN(C)CCN1CCO[C@@H]2CCN(C(=O)c3cccn3C)CC[C@H]21 | 111.2
19 | COC(=O)[C@@H]1C[C@@H](O)CN1Cc1ccn(-c2ccc(F)cc2)n1 | -13.47
20 | O=C(c1cccnc1N1CCCC1)N1CCOC(c2ccccc2)C1 (configuration not stated) | 5.885
21 | CCCc1n[nH]c(C2CN(C(=O)Cc3ccc(C)nc3)CCO2)n1 (configuration not stated) | -3.481
22 | CN(Cc1ccc(F)cc1)CC1(O)CCN(C(=O)c2ccncc2)C1 (configuration not stated) | 120.1

Row | Structure (SMILES) | Percent Effect [%]
23 | O=C(NCc1cc[nH]n1)NCC(c1ccccc1Cl)N1CCCC1 (configuration not stated) | 3.552
24 | CN(C)CCOCC1CN(C(=O)c2ccccn2)Cc2ccnn2C1 (configuration not stated) | -6.376
25 | Cc1ccc(C(=O)NS(=O)(=O)c2ccc3c(c2)OCCCO3)o1 | -8.261
26 | CCc1cnc(N2CCN(Cc3ccncc3)CC2)s1 | -22.29
27 | CCCn1cc(Cl)c(C(=O)N2C[C@@H](O)[C@H](Oc3ccccc3)C2)n1 | 77.97
28 | CN(C)c1ccc2c(c1)CN(C(=O)c1cnccn1)C2c1cnco1 (configuration not stated) | 6.67
29 | CN(c1ccccc1)S(=O)(=O)c1cc2c(c(C(=O)O)c1)OCCO2 | 4.597
30 | Cc1[nH]ncc1CCCNC(=O)Nc1ccccc1 | -6.052
31 | CC(C)CO[C@H]1CN(S(=O)(=O)c2cn(C)cn2)[C@@H]2CCCO[C@H]12.O=C(O)C(F)(F)F | -4.682
32 | Cn1cc(CN2CCOC3(CCCN(c4cccc(F)c4)C3)C2)cn1.O=C(O)C(F)(F)F.O=C(O)C(F)(F)F (configuration not stated) | -4.147
33 | O=C(CCn1cccn1)NCCOc1ccc2c(c1)OCO2 | 104.8
34 | COC(=O)C(O)C1CCN(CCc2ccc(C)cc2)CC1 (configuration not stated) | -9.232
35 | O=C(N1CCCC(n2cncn2)C1)C1(c2cccc(F)c2)CCC1 (configuration not stated) | 131.6
36 | CC(C(=O)O)N1CCc2onc(-c3ccc4c(c3)OCO4)c2C1 (configuration not stated) | -4.68
37 | Fc1ccc(CN2CCCC(c3cc4ncccc4[nH]3)C2)cc1 (configuration not stated) | 39.65
38 | OC[C@H]1CCCN1c1nccc(-c2c[nH]nc2C2CCCCC2)n1 | 103.3
39 | COCC(=O)N1Cc2cn(C)nc2C(COc2cccnc2)C1 (configuration not stated) | -3.351
40 | CCC(CC)c1cc(CNC(=O)N2CCCC(C(=O)NC)C2)on1 (configuration not stated) | -0.3036
41 | CCN(CC)C1CCN(C(=O)NCc2c(C)noc2C)CC1 | -4.062
42 | O=C(O)C(F)(F)F.O=C(O)C(F)(F)F.O=C(c1cccnc1)N1Cc2nccn2CC(COc2cccnc2)C1 (configuration not stated) | 111
43 | CC(C)NC(=O)C1CCC2(CCN(c3ncccn3)CC2)CO1 (configuration not stated) | -6.885
44 | CNC(=O)C1(c2cnccn2)CCCN1C(=O)c1cccc(F)c1 (configuration not stated) | 96.69

Row | Structure (SMILES) | Percent Effect [%]
45 | CCCC1(NC(=O)C(c2ccc(F)cc2)N(C)C)CC1 (configuration not stated) | 19.19
46 | CC(C)(C)CCS(=O)(=O)NCCc1csc(N2CCCC2)n1 | -17.7
47 | c1cnc(NCC2Cn3nnc(-c4ccoc4)c3CO2)nc1 (configuration not stated) | 9.551
48 | CN1CCc2[nH]nc(C(=O)N3CCCC4(CN(C)C(=O)O4)C3)c2C1 (configuration not stated) | 0.3528
49 | COc1cc(F)c(S(=O)(=O)N2c3ncccc3NC(=O)C2C)cc1OC (configuration not stated) | -16.51
50 | COCC(C)(C)NS(=O)(=O)C1CS(=O)(=O)c2ccccc21 (configuration not stated) | 12.05
51 | CC(C)(C)c1cc(C(=O)N2CCOC(c3cnccn3)C2)[nH]n1 (configuration not stated) | 139
52 | CNS(=O)(=O)c1csc(C(=O)NCc2sccc2C)c1 | -10.67
53 | Cc1n[nH]c(C2CN(C(=O)c3scnc3C)CCO2)n1 (configuration not stated) | -53.57
54 | O=C(c1cnccn1)N1CC[C@H]2[C@@H]1CCC(=O)N2c1cccnc1 | -6.797
55 | CCc1ccc(NC(=O)N2C[C@H]3C[C@H](C(=O)NC4CCC4)[C@@H](C2)O3)cc1 | 117.1
56 | CCc1ncc2c(n1)CN(C(=O)c1c(C)[nH]c3c1C(=O)CCC3)C2 | 17.5
57 | Cc1cscc1C(=O)N1CCCC1CC(=O)c1cnn(C)c1 (configuration not stated) | 127.4
58 | CC(=O)N1CCC(c2nccnc2Nc2cnccn2)CC1 | 118.2
59 | CC(C)C(O)CNC(=O)Nc1cccc(-c2nccs2)c1 (configuration not stated) | 0.8901
60 | CCc1cnc(C)nc1NCCc1nc(N)cc(O)n1 | 1.724
61 | COCCCN1CC2(CCCN(c3ncnc4[nH]ccc34)C2)CCC1=O (configuration not stated) | 0.6665
62 | COc1ccc(CNC(Cn2cncn2)c2ccccc2)cc1O (configuration not stated) | -2.426
63 | COCCOCc1cccc(NC(=O)N2CCCC2c2ccncc2)c1 (configuration not stated) | 1.869
64 | Cc1cc(-c2cnc(NCc3ccccn3)nc2C(C)C)on1 | 93.57
65 | Cc1nc(C)n(C2CCCN(C(=O)CCCOc3ccccc3)C2)n1 (configuration not stated) | 1.016
66 | CN(Cc1ccc(F)cc1)C(=O)NCc1nnc2n1CCC2 | 105

Row | Structure (SMILES) | Percent Effect [%]
67 | CN(C)c1ncc(CNC2CC(=O)N(CCc3cccc(Cl)c3)C2)s1 (configuration not stated) | 116.6
68 | CCC1(O)CCCN(c2nc(C(C)(C)C)nc3c2cnn3C)C1 (configuration not stated) | -1.49
69 | Cc1ccc(N2CCCC(NCCCS(C)(=O)=O)C2)nn1 (configuration not stated) | 0.9171
70 | CC(C)CN1CCC(NC(=O)c2ccc(F)cc2I)CC1 | 2.48
71 | C[S+]([O-])c1ccc(NC(=O)CC2=CCCCC2)cc1 (configuration not stated) | -2.422
72 | COC(=O)NCCC(=O)NCC1(c2cccc(Cl)c2)CC1 | 6.503
73 | CCNc1ncc(CN(CCN(C)C)Cc2ccc(C)s2)cn1 | 9.658
74 | c1cnc(N2CCc3onc(CN4CCOCC4)c3C2)cn1 | 102
75 | Cc1c[nH]c(CN2CC[C@@]3(O)CCN(C(=O)C4CCC4)C[C@H]3C2)n1 | 3.285
76 | CN(C)C1CCCN(C(=O)c2ccc3sc4c(c3c2)CCNC4=O)CC1 (configuration not stated) | -3.9
77 | O=C(NCCO)c1ccn(-c2ccc3ccccn23)n1 | -13.14
78 | Cc1cccc(C(C(=O)NCCCc2ccccn2)N(C)C)c1 (configuration not stated) | 0.3434
79 | Cc1ccnc(OCC(=O)N2CCCC2)n1 | 98.39
80 | COc1ccc2c(c1)CCCN(CC(=O)NCC1CCCO1)C2 (configuration not stated) | 92.35
81 | Cc1nc2sccn2c1CN(CCCN(C)C)Cc1ccco1.O=C(O)CC(O)(CC(=O)O)C(=O)O | 131.3
82 | O=C(O)C(F)(F)F.O=C(O)C(F)(F)F.c1csc(CN2CCCn3cnc(CN4CCCC4)c3C2)c1 | -7.451
83 | c1cc(-c2noc(-c3cc(C4CC4)on3)n2)cc(N2CCCCC2)n1 | -2.255
84 | CCc1cc(N(C)Cc2ncc[nH]2)nc(N2CCOCC2)n1 | -9.08
85 | COCCN1CCO[C@H]2CN(Cc3cc[nH]n3)C[C@H]21.O=C(O)C(F)(F)F.O=C(O)C(F)(F)F | 90.56
86 | NC(=O)c1ccc(-c2nc3c(c(=O)[nH]2)CCNC3)cc1 | -6.229
87 | CC(C)(C)c1ncc2c(n1)CN(C(=O)c1ccc(-c3nc[nH]n3)cc1)C2 | -2.467
88 | O=C(CCc1ccco1)Nc1cccc(S(=O)(=O)C(F)F)c1 | 1.803

Row | Structure (SMILES) | Percent Effect [%]
89 | Cc1cc(=O)n2nc(Oc3cc(Cl)cc(Cl)c3)sc2n1 | 108.5
90 | CCn1nc(C(=O)N2CCCC(n3cncn3)C2)ccc1=O (configuration not stated) | -5.268
91 | CS(=O)(=O)c1snnc1C1CCN(Cc2cccc(O)c2)CC1 | 145.1
92 | CC(Oc1ccccc1C(F)(F)F)C(=O)NCCC(=O)N(C)C (configuration not stated) | 4.179
93 | CN(C)CC(=O)N1CCCC1c1ccccn1 (configuration not stated) | 98.84
94 | Cc1nc(C)n(CC2CN(CCCc3ccccc3)CCO2)n1 (configuration not stated) | -18.17
95 | N#CCCN(C(=O)CN1CCCC1Cc1ccccc1)c1ccccc1 (configuration not stated) | 14.76
96 | Cc1ccc(CN2CC[C@H]3OCC[C@@]3(C(=O)N3CCCO3)C2)s1 | 100.6
97 | CCN1CCCC1CNC(=O)CCc1cccs1 (configuration not stated) | -0.4602
98 | COC(=O)CN1N=C(C(=O)N2CCCC2)S(=O)(=O)c2ccccc21 | 18.69
99 | Cc1cc(C(=O)NC2CCCOc3cc(Cl)ccc32)n(C)n1 (configuration not stated) | 104.1
100 | CC(C)C(=O)NCC(=O)NCC1CCN(c2cnn(C)c(=O)c2)CC1 | -2.577
101 | CN(CC(=O)N1CC(C)(C)[C@](O)(C2CC2)C1)Cc1ccncc1 | -13.6
102 | O=C(NC1CCS(=O)(=O)C1)c1sccc1OC(F)F (configuration not stated) | 15.29
103 | CN(CC1Cc2ccccc2CN1C)C(=O)CSc1ccccn1 (configuration not stated) | 0.2013
104 | Cc1noc(C)c1CNc1c(N2CCCC2)cccc1N1CCCC1 | 3.451
105 | Cc1cnc(N2C[C@@H]3[C@@H](C2)OCC(=O)N3CCN(C)C)nc1.O=C(O)C(F)(F)F | -6.584
106 | Cc1nc[nH]c1C(=O)N1CCC2(CN(C)C(=O)O2)C1 (configuration not stated) | -7.833
107 | CNC(=O)c1ccc(OC)c(NCc2noc(-c3cccs3)n2)c1 | -3.924
